# Data: PubChem BioAssay AID1486 (The Scripps Research Institute Molecular Screening Center, 2009)
# Several values for one entry are separate records, joined by “and”; a condition that tells them apart may be missing. Identical values can stand only once. Among all 220,000 compounds or so, about 2,400 (1.1%) were called active.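 How the source made its calls: active means inhibition above a per-campaign cutoff, the mean inhibition of all tested compounds plus 3 SD (cut at about 27% in these data); inactive means the rest.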 For the sample, actives were picked, then their nearest neighbours and some compounds at random.
# Assay: growth loss in parental Ba/F3 cells – cell-based, murine pro-B, CellTiter-Glo luminescence, counter-screen for JAK2V617F inhibitor project (AID 1486);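 further: 0% = DMSO wells and 100% = JAK Inhibitor I control wells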
# Conditions: Ba/F3 parental viability, CellTiter-Glo ATP luminescence; at 5.6 µM; active compounds read high
row,Compound,inhibition
1,COc1ccc(-c2cc(C(F)(F)F)nc(S(C)(=O)=O)n2)cc1OC,32.3% (active)
2,O=C(COC(=O)CNC(=O)c1ccccc1F)NCC(F)(F)F,0.89% (inactive)
3,COc1cc(OC)cc(C(=O)NC2CCN(C(=O)N3c4ccccc4Sc4ccccc43)CC2)c1,6.78% (inactive)
4,Cc1ccc(N=C2NC(=O)c3cccc([N+](=O)[O-])c32)cc1,2.95% (inactive)
5,Cn1ncc2c(NNC(=O)Cc3cccc4ccccc34)ncnc21,6.49% (inactive)
6,Cc1c(NC(=O)CSc2nnnn2-c2ccc(C(=O)O)cc2)c(=O)n(-c2ccccc2)n1C,9.83% (inactive)
7,CC#CC[N+](C)(C)CCCCCC,43.8% (active)
8,CCOC(=O)c1ccc(NC(=O)CSc2ncccn2)cc1,0.67% (inactive)
9,Cc1ccc(C2CCN(C(=S)Nc3cccc(Cl)c3)C2)cc1 (configuration not stated),54% (active)
10,CC(C)(C)c1ccc(Oc2ccc(N)cc2)cc1,36.8% (active)
11,CCOC(=O)c1ccccc1NS(=O)(=O)c1ccc(OC)cc1,5.36% (inactive)
12,CC1Cc2ccccc2N1CC(=O)Nc1ccc2c(c1)OC(F)(F)O2 (configuration not stated),4.14% (inactive)
13,C/C(=N/Nc1nc(-c2ccccc2)c(CC(=O)O)s1)c1ccccc1,2.81% (inactive)
14,Cc1ccc(-c2c[n+](CC(=O)Nc3ccccc3)c3n2CCC3)cc1,0.41% (inactive)
15,O=C(O)c1ccn(COc2ccc(Br)cc2)n1,6.73% (inactive)
16,COC(=O)C1=C(NC(=O)C(C)(C)C)CCS1,-0.46% (inactive)
17,CC1(C)CC(N2CCN(C(c3ccccc3)c3ccccc3)CC2)=CC(=[N+]2CCCCC2)C1,88.5% (active)
18,Cc1ccc(C2CC(=O)NC(SCC(=O)OCc3ccccc3)=C2C#N)o1 (configuration not stated),2.62% (inactive)
19,COC(=O)c1noc(C)c1-c1ccnn1C(=O)c1ccc(Cl)cc1,-1.68% (inactive)
20,CNC(=O)COc1ccc(S(=O)(=O)Nc2ccccc2)cc1,0.46% (inactive)
21,Cc1cc2c(cc1C)[n+](C)cn2CC(O)COCC1CC=CCC1 (configuration not stated),77.5% (active)
22,COc1ccc(-c2cc(C(=O)NCc3ccco3)no2)cc1OC,4.7% (inactive)
23,Cc1ccc2nc(Nc3ccccc3O)nc(-c3ccccc3)c2c1,2.87% (inactive)
24,Oc1ccc(N=Nc2nccs2)c(O)c1,0.92% (inactive)
25,O=C(O)c1cccnc1Sc1ncnc2sc3c(c12)CCC3,-7.35% (inactive)

row,Compound,inhibition
1,CCN(CC)S(=O)(=O)c1ccc(OC(C)C)c(N)c1,5.49% (inactive)
2,Cc1c(/C=N\NC(=O)c2cc3ccccc3o2)c2ccccc2n1C,41.3% (active)
3,Cc1ccc(NC(=O)c2oc3ccccc3c2C)c([N+](=O)[O-])c1,2.45% (inactive)
4,CNc1nnc(-c2ccco2)s1,-0.97% (inactive)
5,Cc1cc(C)c(NC(=O)CN2CCOCCOCCOCCOCC2)c(C)c1,2.62% (inactive)
6,COc1cc(OC)c(OC)cc1/C=N/Nc1ncnc2c1[nH]c1ccc(C)cc12,-0.75% (inactive)
7,Cc1nn(-c2ccc([N+](=O)[O-])cc2)c(N)c1-c1ccccc1,-2.11% (inactive)
8,Cn1c(-c2ccccc2)c[n+]2c1CCCCC2,3.67% (inactive)
9,Cc1noc(C)c1COc1cccc(C(=O)Nc2cccnc2)c1,1% (inactive)
10,Cc1c(C(=O)Nc2cccc(Cl)c2)cn2c(nc3ccccc32)c1C#N,2.67% (inactive)
11,Cc1cc(C)cc(OCC(=O)Nc2ccc(S(=O)(=O)Nc3ccccn3)cc2)c1,-1.55% (inactive)
12,COc1ccc(CCNS(=O)(=O)c2ccc(C(=O)NCc3ccco3)cc2)cc1OC,3.88% (inactive)
13,Cc1ncoc1C(=O)N1CCCC(C(=O)c2ccc3c4c(cccc24)CC3)C1 (configuration not stated),5.56% (inactive)
14,CCOC(=O)C1CN(S(=O)(=O)c2ccc(F)cc2)C1,0.24% (inactive)
15,CCOC(=O)c1cc(-c2nnc(-c3cc(OC)c(OC)c(OC)c3)o2)c(C)nc1C,3.72% (inactive)
16,CCn1c2ccccc2c2cc(NC(=O)CNC)ccc21,3.93% (inactive)
17,COc1ccc2nc(Nc3nc(-c4cc5ccccc5oc4=O)cs3)sc2c1,6.64% (inactive)
18,Cc1cc(N2CCOCC2)nc2ccc(NC(=S)N3CCN(Cc4ccccc4)CC3)cc12,5.21% (inactive)
19,COc1cccc(C(=O)Nc2ccc(NC(=O)c3ccco3)cn2)c1,-2.07% (inactive)
20,CCCCCn1c(=O)c(C(=O)OCC)c(Cl)c2ccccc21,-3.36% (inactive)
21,COCCOC(=O)C1=C(C)NC(=O)CC1c1cc2c(cc1Br)OCO2 (configuration not stated),3.68% (inactive)
22,O=c1c2ccccc2nc2n1C(CSCc1ccccc1)CS2 (configuration not stated),39.8% (active)
23,CCCC(=O)Nc1nc2ccc(NC(=O)c3cccnc3)cc2s1,6.39% (inactive)
24,O=C(COC(=O)CCc1nc2ccccc2c(=O)[nH]1)Nc1ccc(N2CCOCC2)cc1,-2.42% (inactive)
25,O=C(O)Cc1csc(NC(=O)CSc2nnnn2-c2ccc(O)cc2)n1,-4.21% (inactive)

row,Compound,inhibition
1,Nc1ccc(C(=O)OCC(=O)NC2CCS(=O)(=O)C2)cc1[N+](=O)[O-] (configuration not stated),-1.89% (inactive)
2,COc1ccc(N2CCN(Cc3cc(=O)oc4ccc5ccccc5c34)CC2)cc1,5.38% (inactive)
3,CN(NC(=O)c1ccccc1)c1nc2ccccc2nc1C(F)(F)F,5.67% (inactive)
4,COc1ccc(Nc2cc(Cl)ccc2C(=O)O)cn1,-9.44% (inactive)
5,c1ccc(Cc2cc[n+](Cc3ccccc3)cc2)cc1,71.7% (active)
6,CCOC(=O)CSC1=C(C#N)C(c2sccc2C)CC(=O)N1 (configuration not stated),81.7% (active)
7,CCOc1ccc(S(=O)(=O)Nc2ccc(S(=O)(=O)Nc3cc(OC)ccc3OC)cc2)cc1,5.24% (inactive)
8,CC(C)c1cc(CN2CCOCC2)cc(C(C)C)c1O,-1.01% (inactive)
9,O=C1CCCN1CCCNc1ncnc2c1[nH]c1ccccc12,2.08% (inactive)
10,O=C(CSc1nc2cc3c(cc2c(=O)n1CCC1=CCCCC1)OCO3)NCc1ccco1,33.2% (active)
11,Cc1ccc(CC(=O)Nc2cccc(C#N)c2)cc1,6.45% (inactive)
12,COc1ccc(CS(=O)/C(Cl)=C(/Cl)C(=O)Nc2ccc(OC)nc2)cc1 (configuration not stated),104% (active)
13,CC(C)(C)C(=O)OCc1nc(-c2ccc(O)c(O)c2)cs1,55.4% (active)
14,O=C(N/N=C/c1c[nH]c2ccccc12)c1cc2ccccc2o1,-2.26% (inactive)
15,Cc1cccc(NC(=O)c2sc(-c3ccccc3)nc2-c2ccc([N+](=O)[O-])cc2)c1,2.68% (inactive)
16,CCOc1cccc(-n2nnnc2-c2ccc(OC)cc2)c1,56.8% (active)
17,O=C(NNC(=O)C1C2CCC(C2)C1C(=O)O)c1ccc(Cl)cc1 (configuration not stated),2.39% (inactive)
18,COc1ccc(C(=O)CN(C(=O)c2ccc(Cl)cc2)N2C(=O)c3ccccc3C2=O)cc1,-0.72% (inactive)
19,O=c1[nH]cnc2c1c(-c1ccccc1)cn2-c1ccc(F)cc1,5.71% (inactive)
20,Cc1ccc(C(=O)C[n+]2cc(-c3ccccc3)n3c2CCCCC3)cc1,70.7% (active) and 65.4% (active)
21,COC(=O)COc1ccc(S(=O)(=O)Nc2ccc(NC(C)=O)cc2)cc1,3.84% (inactive)
22,O=C(NCc1ccccc1Cl)C1CCCO1 (configuration not stated),4.65% (inactive)
23,CCN(CC)C(=O)CSC(Nc1cccc(F)c1)=C(C#N)C#N,-0.34% (inactive)
24,COc1ccc(NC(=S)NCCNC(C)=O)cc1,3.11% (inactive)
25,Cc1ccccc1NC(=O)CN1C(=O)N/C(=C\c2cccn2-c2cccc(C(=O)O)c2)C1=O,7.07% (inactive)

row,Compound,inhibition
1,CSc1ccc(C#N)cc1NC(=O)c1ccc(Cl)cc1,1.1% (inactive)
2,O=C(O)c1cccc(NC(=S)N/N=C/c2c[nH]c3ccccc23)c1,7.89% (inactive)
3,COC(=O)Nc1ccc(S(=O)(=O)N2CCN(CCN3C(=O)C4C5C=CC(C5)C4C3=O)CC2)cc1 (configuration not stated),5.02% (inactive)
4,N#Cc1ncc(C(F)(F)F)cc1Oc1cccnc1,3.06% (inactive)
5,COc1cc2c(cc1OC)CN(C(=O)c1cc(=O)c3ccccc3o1)CC2,24.8% (inactive)
6,C=CC[n+]1c(-c2ccc(C)cc2)csc1NNC(=O)Nc1ccccc1,57.4% (active)
7,COC(=O)C1NN=C(C(=O)c2ccc(Br)cc2)C1c1cccc(Br)c1 (configuration not stated),5.65% (inactive)
8,CCc1cc(CNC(=O)CC2C(=O)NCCN2Cc2ccccc2C(F)(F)F)on1 (configuration not stated),2.77% (inactive)
9,CCOc1cccc(-c2nnc3sc(COc4ccc(OC)cc4)nn23)c1,3.78% (inactive)
10,CCOC(=O)c1ccc(NC(=O)Cn2cnc3cc(C)c(C)cc32)cc1,58.4% (active)
11,COc1ccc2nc(/N=C(\N)NC(=O)Nc3ccccc3)nc(C)c2c1,31.6% (active)
12,COc1cccc(Nc2nnc(SCC(=O)N3CC(=O)Nc4ccccc43)s2)c1,-3.89% (inactive)
13,N=C1/C(=C/c2cccn2-c2cccc([N+](=O)[O-])c2)C(=O)N=C2SC=CN12,3.29% (inactive)
14,Cn1c(-c2ccc(F)cc2)cnc1SCC(=O)NNC(=O)Cc1ccccc1,1.6% (inactive)
15,CCCCC(NC(=O)c1cccc(Br)c1)C(=O)O (configuration not stated),0.6% (inactive)
16,COc1ccccc1/C=N\Nc1cc(C)nc(-n2nc(C)cc2C)n1,7.87% (inactive)
17,CCCC(=O)Nc1nc2ccc(NC(=O)c3c(F)c(F)c(OC)c(F)c3F)cc2s1,83.3% (active)
18,Cc1nc2ccc(C(=O)O)cc2[nH]1,-0.24% (inactive)
19,Cc1cc(N)n(-c2ccc(S(=O)(=O)N3CCCC3)cc2[N+](=O)[O-])n1,4.29% (inactive)
20,COC(=O)C(NC(=O)c1ccc(OC)cc1)(Nc1ncc(S(=O)(=O)c2ccc([N+](=O)[O-])cc2)s1)C(F)(F)F (configuration not stated),-1.49% (inactive)
21,O=C(Nc1ccc(Cl)cc1)N1CCc2[nH]c3ccccc3c2C1,4.99% (inactive)
22,Cc1cccc(Cn2cnc3c(N)c(C)c(C)cc32)c1,32.6% (active)
